Source: PubChem BioAssay (National Center for Advancing Translational Sciences (NCATS))
An excerpt weighted towards active compounds, which were near 5.4% of everything screened.
VACV Venus inh – inhibitors of vaccinia virus (Venus reporter) | Vaccinia virus Venus reporter expression, fluorescence | Potency, µM (series often up to 36.5 µM), without a hit: top-dose activity change, negative = inhibition, hits mostly inhibitors | 330,000 compounds, 0.46% hits | AID 720580; calls by dose curve; tested in A549 cells; note: nearly all actives have a fitted effect of over 30% in size
Vaccinia mCherry – vaccinia inhibition (mCherry reporter). Potency, µM (titrated, usually from 36.5 µM), without a hit: top-dose activity change, negative = inhibition, hits mostly inhibitors. Vaccinia virus mCherry reporter infection, fluorescence. 310,000 compounds, 0.63% hits. AID 720579; calls by dose curve; tested in A549 cells; note: nearly all actives have a fitted effect of over 35% in size
Marburg entry inh – inhibitors of Marburg virus binding or cell entry. Potency, µM (top dose mostly 37.8 µM), for inactives: at the top dose activity change, negative = inhibition, hits mostly inhibitors. Marburg virus pseudotyped entry inhibition, cell reporter. AID 540276. 300,000 compounds, 1.8% hits; calls by dose curve; tested in HEK293 cells
FMDV antiviral – foot and mouth disease virus antiviral activity; FMDV antiviral cell-based qHTS; Potency, µM (top dose mostly 57.9 µM), without a hit: at the top dose activity change, negative = inhibition, usual class: inhibitors; 410,000 compounds, 1.2% hits; AID 1159524; calls by dose curve; tested in HEK293T cells; note: read-out not given here; nearly all actives have a fitted effect of over 45% in size
Sm TGR block – inhibitors of Schistosoma mansoni thioredoxin glutathione reductase. Q962Y6. purified TGR, DTNB reduction, TNB absorbance 405 nm. Potency, µM (doses to about 114 µM), for inactives: at the highest dose activity change, negative = inhibition, usual class: inhibitors. 360,000 compounds, 3% hits; active = well fitted inhibition curve with a large enough effect; inconclusive = small, poorly fitted or top-dose-only effect; inactive = no such curve, though single readings can be large or run the other way; note: nearly all actives have a fitted effect of over 60% in size
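TGR 20 nM + NADPH 100 uM (dispensed conc.), cpd preinc 15 min RT; start with NADPH (500 uM addition) then DTNB (15 mM addition). Kinetic TNB absorbance, 405 nm filter. Four-parameter Hill fit across titration.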
LASV entry inh – Lassa virus entry inhibition; Lassa virus pseudotype entry inhibition, cell reporter; Potency, µM (series often up to 37.9 µM), for inactives: at the top dose activity change, negative = inhibition, hits mostly inhibitors; 300,000 compounds, 1.2% hits; calls by dose curve; tested in HEK293 cells; note: nearly all actives have a fitted effect of over 50% in size
* = called active by the depositor; [ ] = another dose, or the depositor's remark. % is set by controls: 0 for no effect and ±100 for the full control effect; potency is the fitted concentration of half-maximal effect.

`COc1ccc(-n2c(COc3cccc4ccccc34)nnc2SCC#N)cc1` gave VACV Venus inh -16%, Vaccinia mCherry inactive, Marburg entry inh inconclusive, FMDV antiviral -20%, Sm TGR block -7% and LASV entry inh inconclusive.
Screening COc1ccc(CNC(=S)N/N=C(\C)c2ccc(OC)cc2)cc1 returned VACV Venus inh -18%, Vaccinia mCherry -21%, Marburg entry inh -1%[46.1 µM], FMDV antiviral 6%, Sm TGR block 11% and LASV entry inh inconclusive.
Screening CC1=CC[C@@H](C)O[C@@]2(C1)C(=O)N(Cc1ccc(Br)cc1)c1ccccc12 returned Marburg entry inh 14%[14.2 µM] and LASV entry inh inconclusive.
For COc1ccc(/C=C/CN2CCN(CC(C)C)C(CCO)C2)cc1 (stereo not drawn) the results were VACV Venus inh -23%, Vaccinia mCherry -13%, Marburg entry inh -4%[46.1 µM], FMDV antiviral -12%, Sm TGR block -4% and LASV entry inh 10%.
Screening CCOc1ccc(N2Nc3n[nH]c(N)c3N2)cc1 returned VACV Venus inh inconclusive, Vaccinia mCherry 2µM*, Marburg entry inh 1%, FMDV antiviral 27%, Sm TGR block -15% and LASV entry inh inconclusive.
`OCCN1CCN(Cc2ccc3c(c2)CN(Cc2ccc4ccccc4c2)CCO3)CC1` gave VACV Venus inh 10%, Vaccinia mCherry -11% and FMDV antiviral 8%.
For COc1cccc(-c2nc(CS(=O)(=O)CC(=O)NC3CCC(C)CC3)c(C)o2)c1 (stereo not drawn) the results were VACV Venus inh -18%, Vaccinia mCherry -9%, Marburg entry inh inconclusive, FMDV antiviral -19%, Sm TGR block -17% and LASV entry inh -24%[46.1 µM].
For O=C(O)c1ccc(N/N=C/c2ccncc2)cc1 the results were FMDV antiviral 31% and Sm TGR block 4%.
CCN1CCCC1CNC(=O)C1CCN(Cc2nc(-c3cccc(Br)c3)oc2C)CC1 (stereo not drawn) was read as VACV Venus inh -27%, Vaccinia mCherry inactive, Marburg entry inh 3.5µM*, FMDV antiviral -19%, Sm TGR block 4% and LASV entry inh 11µM*.
O=C(O)c1ccc(NC2=C/C(=N/S(=O)(=O)c3cccs3)c3ccccc3C2=O)cc1 was read as VACV Venus inh 8%, Vaccinia mCherry -6% and FMDV antiviral 10µM*.
`O=C(COc1ccc(Cl)cc1)Nc1ccc(C(=O)NCc2cccnc2)cc1` gave Marburg entry inh -27%, FMDV antiviral 14µM*, Sm TGR block 8% and LASV entry inh -22%.
For CC(C)(O)/C=C1/Oc2ccccc2C1N1CCCCC1 (stereo not drawn) the results were VACV Venus inh -10%, Marburg entry inh 0%, FMDV antiviral -2%, Sm TGR block 35µM* and LASV entry inh 0%.
Screening O=C(/C=C/c1ccco1)N(Cc1ccccc1F)C1CCS(=O)(=O)C1 (stereo not drawn) returned FMDV antiviral 4% and Sm TGR block 10µM*.
For COc1ccc(Cc2nc3ccc(C(=O)NCCCN4CCN(C)CC4)cc3o2)cc1 the results were VACV Venus inh -10%, Vaccinia mCherry inactive, FMDV antiviral inconclusive, Sm TGR block -4% and LASV entry inh inconclusive.
Cc1nnc(SC(=O)N2c3ccccc3Sc3ccccc32)s1 was read as VACV Venus inh inconclusive, Vaccinia mCherry 10µM*, Marburg entry inh inconclusive, Sm TGR block -21% and LASV entry inh 21µM*.
Screening Cc1cc(C)n(-c2nc(NCCCN(C)C)c3c4c(sc3n2)COC(C)(C)C4)n1 returned VACV Venus inh inconclusive, Vaccinia mCherry inconclusive, Marburg entry inh inconclusive, FMDV antiviral 0%, Sm TGR block 5% and LASV entry inh -25%.
`CN(Cc1ccccn1)C(=O)CC1C(=O)NCCN1Cc1ccc(F)cc1Cl` (stereo not drawn) gave FMDV antiviral -11% and Sm TGR block 45µM*.
For CN(C(=O)c1ccc(-c2nn(C)c(=O)c3ccccc23)cc1)C1CCCCC1 the results were VACV Venus inh -27%, Vaccinia mCherry -26%, Marburg entry inh inconclusive, FMDV antiviral 22µM*, Sm TGR block 6% and LASV entry inh inconclusive.
`CCOC(=O)c1c(S(=O)(=O)N2CCCC(C(=O)Nc3cccc(C#N)c3)C2)c(C)n(C)c1C` (stereo not drawn) gave VACV Venus inh -9%, Vaccinia mCherry -12%, FMDV antiviral 11%, Sm TGR block -2% and LASV entry inh -7%[46.1 µM].
Screening Fc1cccc(Cc2noc(CN3CCN(C4CCc5ccccc5C4)CC3)n2)c1 (stereo not drawn) returned VACV Venus inh -3%, Vaccinia mCherry -21%, Marburg entry inh 13%[46.1 µM], FMDV antiviral -29%, Sm TGR block 26% and LASV entry inh 9%.
Screening COCCNc1oc(/C=C/c2ccccc2OC)nc1S(=O)(=O)c1ccccc1 returned FMDV antiviral -19% and Sm TGR block 13µM*.
CC1CCCCN1Cc1c(O)ccc2c(=O)c(-c3ccc(Cl)cc3)coc12 (stereo not drawn) was read as VACV Venus inh -10%, Vaccinia mCherry -7%, Marburg entry inh inconclusive, FMDV antiviral 19%, Sm TGR block 7% and LASV entry inh 2%[46.1 µM].
O=C(NC(=S)Nc1ccccc1[N+](=O)[O-])c1ccco1 was read as VACV Venus inh -11%, Vaccinia mCherry -1%, Marburg entry inh 14%[46.1 µM], FMDV antiviral -3%, Sm TGR block 50µM* and LASV entry inh inconclusive.
Screening COCCN=C1N[C@@H](c2ccc(Br)cc2)C(C(=O)OC)=C(C)N1Cc1ccccc1 returned VACV Venus inh inconclusive, Vaccinia mCherry -10%, FMDV antiviral -26% and Sm TGR block 15%.
`Cc1cccc(CCNC(=O)c2ccc3c(c2)nc2n3CCCCC2)c1` gave VACV Venus inh -12%, Vaccinia mCherry -4%, FMDV antiviral -17%, Sm TGR block -5% and LASV entry inh 17%[46.1 µM].
Screening C=CCn1c(C)c(/C=C/c2cc[n+](C)cc2)c2ccccc21 returned VACV Venus inh 161%, Vaccinia mCherry -7%, Marburg entry inh 2.8µM*, FMDV antiviral inconclusive, Sm TGR block 4% and LASV entry inh inconclusive.
For COc1ccc(NC(=S)NC(=O)c2ccc(Br)o2)cc1 the results were VACV Venus inh -14%, Vaccinia mCherry inactive, FMDV antiviral 120% and Sm TGR block 8.9µM*.
For CCOC(=O)c1cnc2ccc(Cl)cc2c1Nc1ccc(N2CCOCC2)cc1 the results were VACV Venus inh -8%, Vaccinia mCherry -11%, Marburg entry inh -3%[46.1 µM], FMDV antiviral 22µM*, Sm TGR block 4% and LASV entry inh inconclusive.
`CCCCN(C(=O)Cn1ncc(Cl)c(Cl)c1=O)c1c(N)n(CC(C)C)c(=O)[nH]c1=O` gave VACV Venus inh 6%, Vaccinia mCherry -8%, FMDV antiviral -20% and Sm TGR block 4.5µM*.
`CCc1ccccc1N1CC23C=CC(O2)C(C(=O)OCC(C)C)C3C1=O` (stereo not drawn) gave VACV Venus inh 6%, Vaccinia mCherry -1%, FMDV antiviral -7% and Sm TGR block 3%.
